Unmarked numbers belong to inactive results.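 The calls were made as follows: active = AUC reduced over 20% with Padj below 0.05 in at least 2 of 3 replicates; inactive = otherwise.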
Experiments:
Test in all cases: growth AUC relative to DMSO control (median of replicates) (fraction); higher = more growth (less inhibition), active = hit call of the paper
Details in all cases: 20 µM; 24 h
[1] = test system: Coprococcus comes
In short: (§1)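 Area under the growth curve was normalised to the plate median of solvent-only wells, except on the industrial chemical plate, where row and column medians were used. Curves came from gut bacterial monocultures grown anaerobically at 37 °C in mGAM with 20 µM compound (1% DMSO), starting at OD600 0.05 and read at OD600 every hour for 24 h. The minimum OD of each curve was set to 0, and values are medians of three biological replicates grown on separate days.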

[2] = test system: Escherichia coli ED1a
In short: as §1

[3] = test system: Escherichia coli IAI1
In short: as §1

[4] = test system: Eubacterium rectale
In short: as §1

[5] = test system: Fusobacterium nucleatum subsp. animalis
In short: as §1

[6] = test system: Lactobacillus gasseri
In short: as §1

[7] = test system: Lactobacillus paracasei
In short: as §1

[8] = test system: Odoribacter splanchnicus
In short: as §1

[9] = test system: Parabacteroides distasonis
In short: as §1

[10] = test system: Parabacteroides merdae
In short: as §1

[11] = test system: Roseburia intestinalis
In short: as §1

[12] = test system: Streptococcus salivarius
In short: as §1

SMILES	growth AUC [1]	growth AUC [2]	growth AUC [3]	growth AUC [4]	growth AUC [5]	growth AUC [6]	growth AUC [7]	growth AUC [8]	growth AUC [9]	growth AUC [10]	growth AUC [11]	growth AUC [12]
CCNc1nc(Cl)nc(N(CC)CC)n1	1.02	1.02	0.971	1.04	1.11	0.925	0.997	1.04	1.07	1	1.01	1.02
CCCCCCCC/C=C\CCCCCCCC(N)=O	0.869	0.991	0.953	1.14	1.02	0.962	1.02	1.04	0.96	0.955	0.933	0.952
COc1cc(OC)nc(Sc2cccc3c2C(=O)OC3C)n1 (stereo not given)	1	0.984	0.999	1.02	0.965	1.06	1	1.09	0.904	0.968	0.988	0.977
Nc1ccc(S(=O)(=O)Nc2nccs2)cc1	1.02	0.994	0.968	0.97	0.993	0.97	1.02	0.987	1	1.03	0.993	1.02
C#CC(C)N(C)C(=O)Nc1ccc(Cl)cc1 (stereo not given)	1.05	1.04	0.988	1	1.03	1.07	1.02	0.994	0.95	1.01	0.992	0.993
CCC/C(=N\OCC(C)Oc1ccc(Cl)cc1)C1=C(O)CC(C2CCCSC2)CC1=O (stereo not given)	0.979	0.98	0.987	0.906	0.913	1.02	0.706	1.07	0.885	0.938	1.02	0.94
CS(=O)(=O)c1ccc(C(=O)C2C(=O)C(O)CC(O)C2=O)c(Cl)c1COCC(F)(F)F (stereo not given)	1	0.988	0.972	0.798	1.02	1.02	0.987	0.98	1.03	0.998	1.03	1.03
CN(C)C(=O)Nc1ccc(Oc2ccc(Cl)cc2)cc1	0.938	0.95	0.938	1.24	0.849	0.926	1.08	1.1	0.937	0.918	0.874	0.94
COC(=O)c1c(Cl)nn(C)c1S(=O)(=O)NC(=O)Nc1nc(OC)cc(OC)n1	1	1.01	1.01	1	1.09	0.882	1.03	0.999	1.01	0.99	1.04	1.05
COC(=O)Cc1cccc2ccccc12	0.997	0.969	0.968	1.07	0.996	0.924	0.974	1.08	0.986	0.995	1.04	1.01
O=C(O)[C@@H](S)[C@@H](S)C(=O)O	1.03	1.02	1.03	1.18	1.05	0.993	1.02	0.985	1.04	1.04	1	0.997
O=C1NCCN1	1.04	1.05	1.06	1.01	1.03	0.984	0.904	1.04	1.02	1.04	1.24	1.02
O=C(O)Cc1c[nH]c2ccccc12	1.03	1	1.02	1.02	1.02	1.22	1.06	0.983	1.02	1.02	1.1	1.01
CCc1cccc(C)c1NC(=O)CS(=O)(=O)[O-].[Na+]	0.996	0.954	0.983	0.974	0.945	1.04	0.949	1.01	1.02	0.989	1	1.01
CCCCN(C)C(=O)Nc1ccc(Cl)c(Cl)c1	1.04	1.01	1	1.04	1.01	0.965	0.98	0.901	0.816	0.932	0.956	0.971
Cn1cc(C(=O)Nc2ccc(F)cc2-c2ccc(Cl)c(Cl)c2)c(C(F)F)n1	0.921	1.01	0.997	0.953	0.944	0.881	0.968	0.865	0.741 (active)	0.892	0.989	0.897
Nc1nc2ccccc2[nH]1	0.971	0.976	0.986	1.08	0.932	0.883	0.969	0.942	0.615	0.933	0.901	0.953
CC(C)(NC(=O)C(Br)C(C)(C)C)c1ccccc1 (stereo not given)	0.959	1.01	0.983	0.889	0.895	1.12	0.895	0.983	0.97	0.95	0.964	0.96
Cc1c(Br)c2ccc(F)cc2n1S(=O)(=O)c1ncn(S(=O)(=O)N(C)C)n1	1.03	0.999	1.11	0.989	1.08	1.04	0.981	0.957	0.861	0.949	1.06	1.06
ClC(COCC(Cl)C(Cl)(Cl)Cl)C(Cl)(Cl)Cl (stereo not given)	0.976	1.01	0.983	0.92	0.992	1.11	1.08	0.971	0.98	0.932	1.01	1.02
CC(C)Nc1nc(N)nc(Cl)n1	1.01	1.01	1.05	1.01	1.05	0.98	0.96	1.06	1.06	1.04	1.06	0.988
CC(=O)Nc1cc(NS(=O)(=O)C(F)(F)F)c(C)cc1C	0.977	0.978	0.976	0.947	0.983	1.12	0.563	1.03	1.05	0.966	1.02	1
O=S(Cc1ccc(Cl)cc1)c1ccc(Cl)cc1 (stereo not given)	1	0.986	0.981	1.09	0.94	0.899	1.24	1.01	0.947	1	1.01	0.984
CCCCCCCCCCCC[N+](C)(C)Cc1ccc(CC)cc1.[Cl-]	0.374 (active)	0.981	0.945	0.863	0.902	0.651 (active)	0.708	0.973	0.671 (active)	0.708 (active)	0.0285 (active)	1.03
CCSC(=O)N(CC)CC	1.04	1	0.994	1	1.02	0.988	0.983	0.915	1.01	0.981	1.06	0.954

— the supplement of paper PMC12669032
